ATG4B inhibitor – blocks human ATG4B protease cleavage of LC3 substrate | Q9Y4P1 | ATG4B cleavage of LC3-PLA2, NBD-HPC fluorescence, 1 h | inhibition, % at 8.33 µM | 340,000 compounds, 0.51% hits; in the data active = inhibition above about 40%
Mot1-301 SUMO – inhibitors of SUMOylation pathway: yeast Mot1-301 growth rescue | 320,000 compounds, 1% hits | AID 2716 | growth rescue, % at 18.8 µM | S. cerevisiae Mot1-301 growth rescue, ATP luminescence, 38.5C; percent above DMSO median, 100 means doubled;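 active = every valid replicate shows activation above 250% relative to neutral control wells; inactive = the rest, any valid replicate at or below 250%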;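 note: OY570 slx delta 5 strain wells were the positive control but not used for scaling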
FAS TE block – blocks the thioesterase domain of human fatty acid synthase. P49327. recombinant FAS-TE, OMFH fluorogenic substrate, fluorescence endpoint. inhibition, % at 15 µM. 360,000 compounds, 0.67% hits. AID 602261;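 active = compounds whose normalised, plate-corrected inhibition of enzyme fluorescence in the single-dose primary screen is 50% or more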;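 note: 0% = DMSO with enzyme and 100% = substrate without enzyme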
NadD inh – inhibitors of Staphylococcus aureus NadD; inhibition, % at 20 µM; purified NadD enzyme, colorimetric absorbance read-out; AID 602399; 360,000 compounds, 0.78% hits; in the data active = inhibition above about 26%
Calb FLC – C. albicans growth modulation with fluconazole; C. albicans CaCi-2 (fluconazole-resistant clinical isolate) + fluconazole, Alamar Blue growth, 48 h; growth inhibition, % (concentration not given with the values); 300,000 compounds, 0.57% hits; AID 1979;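 active = growth inhibition above about 58% in most replicates, limit read from the data, passing the limit was not always enough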;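 note: all wells also contain fluconazole at 8 µg/ml as a sub-toxic cotreatment; 0% = median of DMSO wells and 100% = median of geldanamycin control wells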
Mot1 SUMO dose – yeast SUMO pathway inhibition in dose response; shares compounds with Mot1-301 SUMO; S. cerevisiae Mot1-301 galactose growth, ATP luminescence, 24 h; -100 = growth of slx-deleted rescue strain; growth activity, percent, % at 42 µM; 2,300 tested, under 10 active; AID 493004;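 active = Signal drops as the depositor expects, and the fitted half-maximal dose is no more than ten times the top valid tested dose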;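 note: more negative values mean stronger growth rescue toward the control strain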
ATG4B conf – ATG4B (human) inhibition, single-dose confirmed | 320 compounds, 92% hits | shares compounds with ATG4B inhibitor | ATG4B protease fluorescent substrate cleavage assay | inhibition, % at 8.33 µM; in the data active = inhibition above about 39%
PLA2 ctr – inhibits human PLA2, flagging false ATG4B inhibitors; purified PLA2, NBD-C6-HPC fluorescence, 45 min; inhibition, % at 8.33 µM; shares compounds with ATG4B inhibitor; 1,600 compounds, 66% hits; in the data active = inhibition above about 50%
Target sequence (P04054 whole entry, looked up): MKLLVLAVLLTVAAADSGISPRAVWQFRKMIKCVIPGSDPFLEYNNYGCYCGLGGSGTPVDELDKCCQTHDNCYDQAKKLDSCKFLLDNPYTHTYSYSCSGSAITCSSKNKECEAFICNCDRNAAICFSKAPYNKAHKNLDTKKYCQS
FAS-TE inh conf – confirmation of human fatty acid synthase thioesterase inhibitors; 2,300 compounds, 45% hits; inhibition, % at 15 µM; shares compounds with FAS TE block; recombinant FAS-TE, OMFH fluorogenic substrate, fluorescence;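 active = compounds inhibiting the enzyme by at least 50% at 15 µM in any one of the replicates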;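 note: 0% = enzyme with DMSO only and 100% = wells lacking enzyme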
NadD inh conf – NadD (S. aureus) inhibition, single concentration confirmation; 2,000 compounds, 13% hits; inhibition, % at 20 µM; purified S. aureus NadD, colorimetric enzyme assay; shares compounds with NadD inh; AID 624309; in the data active = inhibition mostly above about 42%, no sharp cut-off; inactive = mostly below about 42%
* = called active by the depositor; · = not tested or not shown; + = active, no number. In the library only some 3.1% were active in any assay of this set; here they are far more common.

SMILES	ATG4B inhibitor	Mot1-301 SUMO	FAS TE block	NadD inh	Calb FLC	Mot1 SUMO dose	FAS-TE inh conf	others
O=[N+]([O-])c1c(NCCCO)cc(Sc2nc3ccccc3s2)c2nonc12	-3	782*	77*	9	39	-2	75*
O=C(COC(=O)c1cc([N+](=O)[O-])ccc1N1CCOCC1)Nc1cccc(F)c1	-11	694*	90*	-8	10	-1	93*
Cc1cccc(N=C2NC(=O)/C(=C/c3cccnc3)S2)c1C	2	-4	-2	-4	2	·	·
Cc1cccc(NC(=O)C(=O)NCC2CCCN2S(=O)(=O)c2ccccc2)c1 (stereo not given)	2	80	11	-6	15	·	·
CCC(C)[C@H](Nc1nc(-c2ccccc2)nc2c1oc1ccccc12)C(=O)O (stereo not given in full)	44*	8	-2	3	1	·	·	PLA2 ctr=54*
CCCCCCNC(=O)CCCCCNS(=O)(=O)c1ccc(OC)cc1	-2	42	15	-3	-4	·	·
CC(C)C1Cc2c(sc3ncnc(NN)c23)CO1 (stereo not given)	6	-15	-8	3	6	·	·
COc1cc(C(=O)COC(=O)c2cc([N+](=O)[O-])ccc2N2CCOCC2)ccc1OC(F)F	0	662*	55*	-5	·	-1	57*
O=C(Nc1cccc(N=Cc2cc(Br)cc(Br)c2O)c1)c1ccco1	69*	766*	3	41*	20	-1	·	PLA2 ctr=60*;NadD inh conf=21
C[C@@]12C(=O)Nc3ccc(Br)cc3C(=O)N1[C@H]1c3ccccc3OC[C@@H]1[C@@H]2c1ccccc1	-9	+	88*	8	·	-1	17
COc1ccccc1-c1sc2cc3c(cc2c1-c1ccc2c(c1)OCO2)OCO3	3	-13	29	3	·	·	·
CCOC(=O)C(=NC(C)CC)NNc1ccc(Br)cc1 (stereo not given)	-6	179	16	5	-28	·	·
COc1ccc2[nH]c3c(NCc4ccco4)ncnc3c2c1	4	-16	·	·	11	·	·
C/C(=N\NC(=O)c1cccc(N/N=C(\C)c2ccc([N+](=O)[O-])cc2)c1)c1ccc([N+](=O)[O-])cc1	-4	540*	3	33*	-2	1	·	NadD inh conf=3
COc1ccc2c(c1)OC[C@H]1[C@H]2N2C(=O)c3ccccc3NC(=O)[C@@]2(C)[C@H]1c1ccccc1	-8	640*	70*	6	·	2	31
Cc1cc(C)c(C#N)c(SCC(=O)c2ccc(Cl)cc2Cl)n1	-6	5	72*	-4	-4	·	37*
CCCCC(CCC(=O)Nc1cccc([N+](=O)[O-])c1)C(=O)O (stereo not given)	-1	14	10	-4	0	·	·
Cc1ccc(C(=O)NCC(=O)N2CCCCCCC2)cc1C	2	4	-2	8	·	·	·
CO/N=C(/C)CCS(=O)(=O)c1ccccc1	-4	17	1	-1	-2	·	·
Cc1ccnc(NC(=O)c2cccs2)c1	-2	-1	-9	-8	-5	·	·
Cc1ccc(NC(=O)NNC(=O)Cn2nc(-c3ccccc3)c(-c3ccccc3)c(C#N)c2=O)cc1	-10	364*	68*	20	-2	0	58*
O=c1c2ccccc2nc(SCc2ccc([N+](=O)[O-])cc2)n1CCCO	-5	464*	68*	-12	39	0	50*
